SW480 rerep: inducers of DNA re-replication in SW480 colon cancer cells; SW480 DNA re-replication, Hoechst DNA content imaging, 48 h; Potency, µM (titrated, usually from 46.1 µM), for inactives: top-dose re-replication activation, most hits filed as activators; actives 1.8% (n = 340,000); AID 624297; further: % of control where 0% means no effect; nearly all actives have a fitted effect of over 55% in size
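Compounds, transferred as 23 nL by pin tool, were incubated with cells for 48 hr; DNA content per nucleus was then quantified by Hoechst staining and fluorescence plate imaging.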
MCF10A rereplic: induces DNA re-replication in MCF 10a normal breast cells; MCF 10A DNA re-replication, Hoechst nuclear intensity, 48 h; Potency, µM (doses to about 46.1 µM), for the others: at the top dose activity, positive = re-replication, hits mostly activators; actives 2.9% (n = 350,000); further: % of control where 0% means no effect; nearly all actives have a fitted effect of over 50% in size
Mito fusion act: mitochondrial division inhibition or fusion activation; S. cerevisiae fusion-defective mutant growth rescue, CellTiterGlo 48 h; Potency, µM (highest dose often 46.1 µM), inactives show at the highest dose growth rescue (activation), usual class: activators; actives 0.23% (n = 320,000); AID 485298; further: % of control where 0% means no effect; nearly all actives have a fitted effect of over 45% in size
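S. cerevisiae fusion-defective temperature-sensitive mutants (e.g. fzo1-1, mgm1-5) grown 48 h at 37C in YPEG (ethanol/glycerol non-fermentable) medium with 23 nl compound per well; growth rescue read as CellTiterGlo luminescence.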
A-T KAP1 phos: potential ataxia-telangiectasia treatment. F2112 A-T fibroblasts, KAP-1 phosphorylation AlphaLISA; neocarzinostatin DNA damage 30 min before lysis. Potency, µM (titrated, usually from 57.5 µM), for the others: at the highest dose activation, most hits filed as activators. actives 0.19% (n = 320,000). AID 485349; further: % of control where 0% means no effect; nearly all actives have a fitted effect of over 45% in size
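ATM-like activity read as KAP-1 phosphorylation via AlphaLISA donor/acceptor antibody pairs after lysis and 6 hr at 25C. Cells were ATM-null patient fibroblasts (F2112, hTERT), dosed 60 min, then exposed to the DSB inducer NCS for 30 min.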
a7 integrin act: activates integrin-mediated alleviation for muscular dystrophy; alpha7betagal myoblasts, beta-gal FDG fluorescence, 48 h; Potency, µM (top dose mostly 38.3 µM), without a hit: top-dose activation, usual class: activators; actives 0.064% (n = 350,000);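 further: 100% = response of the positive control SU9516; nearly all actives have a fitted effect of over 60% in size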
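Alpha7betagal+/- myoblasts (passage 13) were plated 16-24 hr, then exposed to compounds (1:260 dilution of DMSO stock) for 48 hours at 37C. After MPER lysis, β-galactosidase reporter activity was read as FDG fluorescence (ex 480/em 540) after 30 minutes.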
* marks the source's active call; other numbers are inactive results; u = inconclusive; x = no result given; [ ] = dose if it differs, or a comment. Only some compounds are listed: those with a hit (about 4.2% of all), similar ones and a draw of the others. The call rests on the fitted dose curve; in most records, active means well fitted activation curve with a large enough effect; inconclusive means small, poorly fitted or top-dose-only effect; inactive means no such curve, though single readings can be large or run the other way. Potency means the concentration at half of the fitted maximal effect.

SMILES	SW480 rerep	MCF10A rereplic	Mito fusion act	A-T KAP1 phos	a7 integrin act
Oc1cccc(Nc2nc(NCC3CCCO3)c3ccccc3n2)c1 (stereo not given)	6.5%	14.6µM*	-17.7%	-12.2%	-27.5%
O=C(N/N=C/c1cc(Cl)c(O)c(Cl)c1)c1cc2c(ccc3ccccc32)o1	14.6µM*	u	26.0%	-6.6%	37.5%
O=C(COC(=O)CNC(=O)c1ccc([N+](=O)[O-])o1)Nc1ncc(Cl)cc1Cl	-3.5%	u	12.0%	35.5µM*	-36.4%
CCNC(=O)c1c(NC(C)=O)sc2c1CCCC2	0.7%[9.22 µM]	-2.1%	2.1%	-5.9%	15.4%
CC(C)(C)c1cc(Cl)c(O)c(NC(=S)NC(=O)c2cccnc2)c1	-16.5%	14.6µM*	6.7%	1.0%	0.1%
CC(CC(=O)Nc1cccnc1)c1ccccc1 (stereo not given)	11.6%	11.6µM*	4.6%	2.7%	-31.1%
C(=C\c1nccc2c1[nH]c1ccccc12)/c1ccccc1	11.6µM*	u	u	22.4µM*	-50.3%
CCOc1ccc2c(c1)OC(c1ccc(OC)cc1)(C(F)(F)F)NC2=O (stereo not given)	5.17µM*	2.31µM*	u	-0.9%	14.5%
COc1cccc2sc(N3CCN(C(=O)c4ccc([N+](=O)[O-])o4)CC3)nc12	u	23.1µM*	1.5%	7.3%	-61.2%
CCOC(=O)CSc1ccc2ccccc2n1	-1.1%	-2.1%	3.0%	-0.3%	16.1%
Cc1ccc(C(CC(=O)N2CCCC2)c2ccccc2)c(O)c1 (stereo not given)	-8.2%	-4.1%	11.4%	14.3%	2.5%
O=C(O)CC(Cc1ccccc1)c1ccc2c(c1)OCO2 (stereo not given)	-7.7%	17.5%	-1.5%	4.8%	31.6%
Cc1nonc1NC(=O)CSc1nc(C23CC4CC(CC(C4)C2)C3)nc2ccccc12	u	10.3µM*	9.9%	15.5%	-12.2%
Cc1ccc2c(c1)N(C)/C(=C/c1cccc[n+]1C)S2	u	u	-7.4%	0.0%	-60.8%
CCOc1ccc2nc(NS(=O)(=O)c3ccc(NC(C)=O)cc3)sc2c1	-1.2%	13.5%	1.7%	1.1%	3.6%
COc1cc2ccccc2cc1C(=O)N1CCc2ccccc21	u	16.4µM*	u	13.8%	-11.6%
CC1CCN(C2=NC(=O)/C(=C/c3cn(-c4ccccc4)nc3-c3cccc(S(=O)(=O)N(C)C)c3)S2)CC1	20.6µM*	5.3%	-2.4%	1.7%	10.1%
Cc1cccc(C)c1-n1c(C)cc(/C=N\Nc2ccc([N+](=O)[O-])cn2)c1C	u	5.17µM*	24.2%	-5.5%	-17.7%
C[C@@H]1CN([C@@H](C)CO)C(=O)c2cc(NC(=O)C3CCCCC3)ccc2O[C@@H](C)CCCCO[C@@H]1CN(C)C(=O)CCCN(C)C	x	x	x	x	-12.3%
C#CCOCCOCCOCCNc1nc(N2CCN(C(=O)CCCCCCCCCCNC(=O)Cn3cc(CCCCCN)nn3)CC2)nc(N2CCN(C(=O)CCCCCCCCCCNC(=O)Cn3cc(C[C@@H](C)O)nn3)CC2)n1	0.7%	23.1µM*	-14.4%	8.2%	-6.1%
CCc1nc2ccccc2c(C(=O)OCC(=O)NC(=O)c2cccn2C)c1C	-11.9%	2.5%	-2.9%	1.8%	2.0%
COCC(C)n1c(C)cc(C(=O)CN2c3cccc4cccc(c34)S2(=O)=O)c1C (stereo not given)	2.7%	-8.1%	22.3%	0.0%	3.6%
COCCCn1c(=O)/c(=C\c2ccccc2OC(C)C)s/c1=C(/C#N)C(=O)Nc1ccc(C(=O)O)cc1	u	25.9µM*	1.9%	-6.6%	-0.5%
Cc1ccc2nc(-c3ccc(NC(=O)CSc4nc(N)cc(=O)[nH]4)cc3)sc2c1	3.66µM*	10.3%	-7.9%	5.6%	-8.6%
COc1ccc(Cn2nnnc2CN(Cc2cc3cc(C)ccc3[nH]c2=O)C2CCCC2)cc1	13.8%	23.1µM*	-3.1%	5.2%	-4.9%
SMILES	SW480 rerep	MCF10A rereplic	Mito fusion act	A-T KAP1 phos	a7 integrin act
O=c1cc(-c2ccccc2)nc(/C=C/c2ccccc2)[nH]1	u	18.4µM*	3.8%	-1.8%	12.6%
COc1ccc(-n2c(C)nn(C)c2=O)cc1	10.0%	-1.0%	0.2%	6.0%	4.5%
CS(=O)(=O)c1ccc(S(=O)CC(=O)OCc2ccccc2)c([N+](=O)[O-])c1 (stereo not given)	-39.9%	4.11µM*	6.0%	-8.8%	-71.1%
COc1ccc(NCC(=O)n2c(C)c(C)c3ccccc32)cc1	u	18.4µM*	13.5%	-1.6%	-36.4%
BrC(=C\c1ccccc1)/C=N/Nc1nc2ccccc2[nH]1	u	8.2µM*	u	u	10.0%
CN(C)c1ccc2c(c1)OC(N)=C(C#N)C2c1cccc(F)c1 (stereo not given)	u	4.11µM*	u	9.3%	-20.4%
O=C(Nc1ccccc1N1CCCCC1)c1ccc([N+](=O)[O-])o1	u	u	5.62µM*	6.3%	-54.7%
Cc1ccc(/C=[N+](\[O-])c2ccc(N(C)C)cc2)c2nsnc12	u	11.2µM*	6.2%	-10.0%	-61.2%
CSc1ccc(COC(=O)c2cc([N+](=O)[O-])ccc2N2CCOCC2)cc1	0.058µM*	u	2.6%	-0.4%	6.9%
Cn1c(-c2cc3ccc(OC(=O)C(C)(C)C)cc3oc2=O)nc2ccccc21	u	-7.2%	-5.4%	9.5%	-15.7%[7.66 µM]
COc1cc2cc(C)c(Br)c(OC)c2cc1OC	-2.0%	15.8%	x	x	3.3%
COC(=O)c1ccc(S(=O)(=O)N2CCCN(Cc3ccccc3)CC2)n1C	-14.8%	-3.6%	-4.7%	-1.5%	-2.7%
COc1ccc2nc(C)cc(SCC(=O)N/N=C/c3ccccc3)c2c1	-6.4%	3.4%	-11.0%	-5.0%	-39.7%
Cc1c(C(=O)O)[nH]c2c1C(=O)CC(c1ccccc1)C2 (stereo not given)	-0.9%	6.1%	-11.0%	-2.1%	-0.2%
O=C(Cn1nc(Cc2ccncc2)c2ccccc2c1=O)Nc1cccnc1Cl	-6.7%	-0.5%	-3.6%	-18.2%	-2.2%
CCOc1ccc(NC(=O)Cn2nnc(C(=O)NCCc3ccc(OC)c(OC)c3)c2N)cc1	-8.0%	6.3%	3.0%	0.5%	-39.1%
O=C(c1ccc(CN2CCc3ccccc3C2)cc1)N1CCCCC1	-3.6%	20.5%	-12.4%	4.8%	-16.7%
COc1cccc(OCc2cc(C(=O)N3CCN(C(C)=O)CC3)no2)c1	-10.5%	-1.7%	9.0%	8.8%	11.9%
COc1c(Cl)cc(C(=O)O)cc1Cl	-0.3%	-4.4%	x	x	-0.8%
O=C/C(=C\Nc1ccc(S(=O)(=O)CCO)cc1)c1nc2cc(Cl)ccc2o1	u	23.1µM*	15.2%	9.1%	11.7%
CCc1cccc(OCC(=O)Nc2ccc(S(=O)(=O)N3CCCC3)cc2)c1	2.1%	5.7%	1.6%	10.6%	-17.6%
C[C@H](CO)N1C[C@H](C)[C@@H](CN(C)S(=O)(=O)c2cn(C)cn2)Oc2ccc(NS(=O)(=O)c3ccccc3)cc2C1=O	u	-24.4%	x	-0.2%	33.0%
CCn1c(SCC(=O)Nc2ccc3c(c2)OCCO3)nnc1-c1c[nH]c2ccccc12	6.4%	4.1%	-2.3%	1.9%	-2.0%

Source: PubChem BioAssay (National Center for Advancing Translational Sciences (NCATS))
